# Shown are actives, neighbours in structure and some others; about 2.9% of the full set was active somewhere.
# IP6K1 inhibitor: Primary qHTS assay for small molecule inhibitors of Inositol hexaphosphate kinase 1 (IP6K1) | 140,000 compounds, 0.81% hits | IP6K1 kinase, ADP-Glo luminescence, 2 h; hits give low values | AID 1645851, 2021 | activity change, % (series mostly up to about 58 µM) | Inositol hexakisphosphate kinase 1 (Homo sapiens), Q92551; in the data active = activity change below about -25%; also: % is scaled to controls: 0 for no effect and ±100 for the full control effect
#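 ADP-Glo luminescence measures ADP made by human IP6K1 during a 2 h RT reaction with ATP/IP6 (mix at 1.3 mM/130 uM); top library doses 57.5 and 19.1 uM final.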
# SNCA viab count: GF-AFC viability counterscreen for inhibitors of alpha-synuclein gene (SNCA) expression | HEK-293-SNCA-luc viability, GF-AFC fluorescence, 24 h | Potency, µM (highest dose often 57.1 µM), inactives show at the highest dose activity change, negative = cytotoxicity, usual class: cytotoxic | 150,000 compounds, 0.12% hits | AID 1671193, 2021;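 also: potency is read from the fitted curve at half-maximal effect; 0% = DMSO-treated cells and -100% = medium-only wells without cells; nearly all actives have a fitted effect of over 30% in size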
#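 HEK-293-SNCA-luc cells (1500/well) plated 24 h, then exposed 24 h to a dilution series; GF-AFC added 30 min at 37C, fluorescence 405/540 nm; normalised to medium-only and DMSO wells, Hill fit.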
# KDM5B inh: Primary screen for KDM5B Histone Demethylases FDH-coupled qHTS | Lysine-specific demethylase 5B (Homo sapiens), Q9UGL1 | Potency, µM (doses to about 57.7 µM), usual class: inhibitors | 220,000 compounds, 2.6% hits | KDM5B demethylase, FDH-coupled NADH fluorescence (FDH is formaldehyde dehydrogenase); also: potency is read from the fitted curve at half-maximal effect; 0% is about no effect; nearly all actives have a fitted effect of over 70% in size
# Target sequence (Q9UGL1 whole entry, looked up): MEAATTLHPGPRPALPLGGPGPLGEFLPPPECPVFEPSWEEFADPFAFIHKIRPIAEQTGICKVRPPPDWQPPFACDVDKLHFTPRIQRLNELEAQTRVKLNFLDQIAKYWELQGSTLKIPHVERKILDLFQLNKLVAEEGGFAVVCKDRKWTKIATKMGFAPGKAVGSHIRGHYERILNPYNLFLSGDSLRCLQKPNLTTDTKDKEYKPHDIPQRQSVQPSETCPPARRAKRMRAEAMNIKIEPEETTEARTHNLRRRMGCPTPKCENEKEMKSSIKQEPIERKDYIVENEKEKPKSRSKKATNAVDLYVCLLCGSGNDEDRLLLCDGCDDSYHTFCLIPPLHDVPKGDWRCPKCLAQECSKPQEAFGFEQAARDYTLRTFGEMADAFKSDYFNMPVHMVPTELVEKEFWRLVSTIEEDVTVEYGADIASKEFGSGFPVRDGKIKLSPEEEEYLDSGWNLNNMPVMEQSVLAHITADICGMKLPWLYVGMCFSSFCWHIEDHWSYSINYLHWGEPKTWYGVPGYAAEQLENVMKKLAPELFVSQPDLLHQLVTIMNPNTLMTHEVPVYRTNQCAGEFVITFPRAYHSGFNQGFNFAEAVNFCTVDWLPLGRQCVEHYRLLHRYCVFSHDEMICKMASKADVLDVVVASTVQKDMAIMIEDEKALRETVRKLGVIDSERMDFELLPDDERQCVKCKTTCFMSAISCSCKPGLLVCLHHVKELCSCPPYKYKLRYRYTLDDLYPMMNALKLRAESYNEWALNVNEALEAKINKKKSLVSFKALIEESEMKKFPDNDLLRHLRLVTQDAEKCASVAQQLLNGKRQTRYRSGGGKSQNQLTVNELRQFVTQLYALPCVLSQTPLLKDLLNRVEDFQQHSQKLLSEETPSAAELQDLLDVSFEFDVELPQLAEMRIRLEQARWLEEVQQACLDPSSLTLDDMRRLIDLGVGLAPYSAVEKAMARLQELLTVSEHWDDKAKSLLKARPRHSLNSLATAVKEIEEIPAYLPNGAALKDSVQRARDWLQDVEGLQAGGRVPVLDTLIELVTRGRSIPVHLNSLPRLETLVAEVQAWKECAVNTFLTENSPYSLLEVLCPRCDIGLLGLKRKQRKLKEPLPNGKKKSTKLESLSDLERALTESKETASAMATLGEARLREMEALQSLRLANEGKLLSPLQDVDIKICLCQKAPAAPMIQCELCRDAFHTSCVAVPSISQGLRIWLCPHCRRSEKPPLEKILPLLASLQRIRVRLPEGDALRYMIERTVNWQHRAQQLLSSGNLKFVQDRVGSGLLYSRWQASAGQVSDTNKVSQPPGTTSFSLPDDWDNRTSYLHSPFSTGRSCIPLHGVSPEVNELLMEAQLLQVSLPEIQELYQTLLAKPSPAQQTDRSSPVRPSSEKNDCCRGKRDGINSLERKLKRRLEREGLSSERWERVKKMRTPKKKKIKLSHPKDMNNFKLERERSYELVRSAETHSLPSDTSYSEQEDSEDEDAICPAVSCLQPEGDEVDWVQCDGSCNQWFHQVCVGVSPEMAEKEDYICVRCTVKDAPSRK
#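 Compound dilutions met 200 nM (final) KDM5BΔAP for 10 min at room temperature before substrate addition. The substrate mix held 12.5 µM H3K4me3 with cofactors 25 µM α-ketoglutarate and 50 µM Fe²⁺. NADH signal gain over 30 min defined activity.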
# SNCA expr inhib: Primary qHTS assay for inhibitors of alpha-synuclein gene (SNCA) expression | HEK-293 SNCA-luciferase knock-in, luminescence, 24 h | Potency, µM (highest dose often 57.2 µM), for inactives: at the top dose activity change, negative = inhibition, hits mostly inhibitors | 140,000 compounds, 0.17% hits;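 also: potency is read from the fitted curve at half-maximal effect; plate controls were DMSO cells for no effect and cell-free wells for full effect; nearly all actives have a fitted effect of over 45% in size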
# * = called active by the depositor; i = inactive; ? = inconclusive; . = no result shown; [ ] = dose if it differs, or a comment. Unless noted, calls follow the shape of the dose curve; as a rule, active = well fitted curve in the direction sought with a large enough effect; inconclusive = small, poorly fitted or top-dose-only effect, or another doubt; inactive = no such curve, though single readings can be large; an effect the other way counts as inactive or inconclusive.
SMILES,IP6K1 inhibitor,SNCA viab count,KDM5B inh,SNCA expr inhib
O=C(N[C@@H]1CN(Cc2ccccc2F)C[C@H]1CO)c1ccccc1,-10.5,?,i,11.6%
Cn1c(=O)c2c(nc(N3CCOCC3)n2CC(O)COc2ccc(Cl)cc2)n(C)c1=O (centres undefined),.,.,i,.
Cc1ccc(C(=O)N2CCC3(CC2)N=C(c2cccc(Br)c2)NO3)cc1,-13.0,-2.6%,31.6µM*,14.7%
O=c1[nH]nc(Sc2ncc([N+](=O)[O-])s2)n1-c1ccc2c(c1)OCCO2,.,24.1µM*,.,?
CCCNC(=O)c1cn(C)nc1-c1ccc2c(c1)OCCCO2,.,.,i,.
CCCCN(Cc1ccco1)C(=O)Cn1nc(Cc2cccnc2)c2ccccc2c1=O,.,.,i,.
Cc1nn2c(c1-c1ccccc1C(C)C)N(C(=O)c1cc3ccccc3n1C)CCC2,5.9,35.5µM*,i,?
COc1ccc(C(=O)N2C[C@@H]3C[C@H](C2)c2ccc(-c4ccc5ccccc5c4)c(=O)n2C3)cc1,3.9,-2.5%,28.2µM*,-23.2%
O=C(c1ccccc1)N1CC[C@H](c2nnc(Cc3ccccc3)o2)C1,18.1,-4.8%[87.6 µM],i,-10.6%[87.6 µM]
CNc1ncccc1C(=O)N[C@@H]1COCC[C@@H]1OCc1ccccc1,5.3,4.9%,28.2µM*,4.0%
Cc1cccc(N2CCN(C(=O)c3noc(-c4ccc[nH]c4=O)n3)CC2)c1C,0.0,1.1%,28.2µM*,-9.0%
O=C(c1ccc(N2CC[C@H](O)C2)nc1)N1CCC(N2CCOCC2)CC1,35.9,-8.6%,25.1µM*,14.1%
Cn1ccc(NC(=O)C2(C)CN(Cc3ccccc3)Cc3ccc(N4CCOCC4)nc32)n1 (centres undefined),22.2,-13.1%,11.2µM*,-13.9%
COc1ccc(S(=O)(=O)N(CC(F)(F)F)C2CC2)c2cccnc12,.,.,i,.
O=C(c1ccc(Cl)cc1)N1CCC(n2cc(-c3ccccn3)[nH]c2=O)CC1,5.0,2.2%,44.7µM*,0.6%
CS(=O)(=O)c1oc(-c2ccc(F)cc2)nc1S(=O)(=O)c1ccc(Cl)cc1,-9.9,-6.2%,i,8.8%
Cc1c(-c2ccccc2F)[nH]c2ccc(CNC(=O)CCn3cnnc3)cc12,2.1,-10.1%,31.6µM*,13.3%
CC(=O)c1cccc(NC(=O)CC(C)(C(=O)O)c2ccccc2)c1 (centres undefined),.,.,i,.
COc1ccccc1CC(=O)NCC(=O)N1CCN(c2ccccn2)CC1,6.5,2.0%,25.1µM*,4.6%
COCCN1C(=O)c2ccccc2C(C(=O)NCc2ccccc2OC)C12CCCC2 (centres undefined),12.4,4.4%,17.8µM*,-16.3%
COc1ncccc1-c1nc(-c2c(C)noc2C)cc2cc(C(C)C)oc12,-8.9,-7.0%[87.6 µM],31.6µM*,31.3%[87.6 µM]
COCCN1Cc2ccc(NCC(C)C)nc2C(C)(C(=O)Nc2ccc(OC)cc2)C1 (centres undefined),23.7,?,?,-18.9%[87.6 µM]
c1ccc(OCc2noc(-c3ccc(NC4CCSC4)nc3)n2)cc1 (centres undefined),13.5,-2.4%,28.2µM*,59.2%
Cc1ccc(C(=O)N2CCCC3(C2)Nc2cccnc2NC3=NC2CCCC2)cc1F (centres undefined),1.2,-19.0%,28.2µM*,-6.0%
COc1ccc(CN2Cc3cc(NC(=O)c4ccc(Cl)cc4)ccc3OC(C)C2=O)c(OC)c1 (centres undefined),-10.6,-25.8%,25.1µM*,-0.2%
SMILES,IP6K1 inhibitor,SNCA viab count,KDM5B inh,SNCA expr inhib
COC[C@@H]1CN(c2ncccn2)C[C@H]1C(=O)NCCn1cccn1,9.1,-48.5%,20µM*,-13.0%
COc1ccc(C(=O)NC2CCN(c3cc(-c4ccc(OC)cc4)[nH]n3)CC2)cc1,15.3,-9.8%,?,11.4%
COc1ccc(-c2ccnc(N[C@H]3CO[C@H]4[C@@H]3OC[C@@H]4NS(=O)(=O)c3ccc(NC(C)=O)cc3)n2)cc1,-17.7,-10.5%,?,-16.8%
COCCN1C(=O)c2ccccc2C(C(=O)NCCc2ccc(F)cc2)C12CCCC2 (centres undefined),4.0,-19.2%,28.2µM*,25.3%
CCNC(=O)NC(=O)CN(C)Cc1cccc(C#N)c1,.,.,i,.
COc1ccc(CC(=O)N[C@@H]2CN(C)C[C@H]2CN(C)C)cc1,-16.7,-0.1%,i,6.5%

# Screening data (PubChem BioAssay)
